Most compounds without a hit are left out; they make up all but 1.7% or so of the library.
PTHR1 agonist: qHTS for PTHR1 Agonists: Primary Screen. Parathyroid hormone/parathyroid hormone-related peptide receptor (Homo sapiens), Q03431. HEK293 GP2 PTHR1 cells, GloSensor cAMP luminescence, 1 h. Potency, µM (titrated, usually from 115 µM), for the others: top-dose activation, most hits filed as activators. hit rate 0.075% among 410,000. AID 743266, 2014; further: nearly all actives have a fitted effect of over 55% in size
Target sequence (Q03431 whole entry, looked up): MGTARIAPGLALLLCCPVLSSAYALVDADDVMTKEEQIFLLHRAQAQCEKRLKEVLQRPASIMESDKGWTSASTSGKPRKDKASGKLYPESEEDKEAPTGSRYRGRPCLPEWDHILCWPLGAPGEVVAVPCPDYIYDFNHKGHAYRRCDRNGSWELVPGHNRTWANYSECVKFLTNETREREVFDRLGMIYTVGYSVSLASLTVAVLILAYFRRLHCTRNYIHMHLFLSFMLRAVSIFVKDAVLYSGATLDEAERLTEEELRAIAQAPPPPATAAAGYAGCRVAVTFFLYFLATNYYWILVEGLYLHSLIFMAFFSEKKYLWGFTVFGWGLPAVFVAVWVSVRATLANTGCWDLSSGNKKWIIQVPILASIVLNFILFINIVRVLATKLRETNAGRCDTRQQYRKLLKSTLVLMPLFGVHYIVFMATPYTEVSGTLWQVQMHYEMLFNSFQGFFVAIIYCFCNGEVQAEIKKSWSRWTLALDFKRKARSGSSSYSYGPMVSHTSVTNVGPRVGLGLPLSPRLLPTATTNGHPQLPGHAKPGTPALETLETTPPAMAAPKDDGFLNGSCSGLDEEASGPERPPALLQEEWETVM
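HEK-293-derived GP2 cells expressing PTHR1 and a GloSensor cAMP reporter, 3,000/well, plated overnight, given luciferin plus IBMX (each 0.5 mM as added) for 1 h at 37 °C, then compound for 1 h at 37 °C. Luminescence was read after 15 min at room temperature.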
GLP-1R inv ag: qHTS of GLP-1 Receptor Inverse Agonists (Inhibition Mode). hit rate 1.6% among 410,000. Glucagon-like peptide 1 receptor (Homo sapiens), P43220. Potency, µM (titrated, usually from 38.3 µM), for inactives: at the highest dose activity change, negative = inhibition, usual class: inhibitors. HEK293 GLP-1R CRE-luciferase, luminescence, 24 h; GLP-1R form is constitutively active. AID 624417, 2012; further: on the % scale 0 is the no-effect control and ±100 the full control effect; nearly all actives have a fitted effect of over 55% in size
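Using stably transfected HEK293 (constitutively active GLP-1R, cAMP-luciferase reporter), compounds were incubated 24 hr and luciferase measured by luminescence.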
GLP1R cytotox: qHTS of GLP-1 Receptor Inverse Agonists: Cytotox Screen. HEK293 cAMP-luciferase reporter cells, luminescence, 24 h. Potency, µM (top dose mostly 38.3 µM), inactives show top-dose activity change, negative = inhibition, most hits filed as inhibitors. hit rate 0.13% among 410,000. AID 624418, 2012;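 further: loss of luciferase light is scored as toxicity; on the % scale 0 is the no-effect control and ±100 the full control effect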
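Compound-treated cells are incubated 24 hr at 37 deg C under 5% CO2 after a 12 hour attachment period, then luciferase detection reagent is added and luminescence is measured following 12 min at room temperature; lowered signal indicates toxicity.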
GLP-1R agonist: qHTS of GLP-1 Receptor Agonists | Glucagon-like peptide 1 receptor (Homo sapiens), P43220 | Potency, µM (series often up to 45.6 µM), for the others: at the highest dose activation, usual class: activators | hit rate 0.007% among 380,000 | HEK293 GLP-1R CRE-luciferase, luminescence, 4-6 h; cells express a hypersensitive GLP-1R form; further: % of control where 0% means no effect
* hit, by the source's call; i = inactive; ? = inconclusive; . = no result given; [ ] = remark or other dose. The call rests on the fitted dose curve; in most records, active means well fitted curve in the direction sought with a large enough effect; inconclusive means small, poorly fitted or top-dose-only effect, or another doubt; inactive means no such curve, though single readings can be large; an effect the other way counts as inactive or inconclusive. Potency means the concentration at half of the fitted maximal effect.

SMILES	PTHR1 agonist	GLP-1R inv ag	GLP1R cytotox	GLP-1R agonist
CO/N=C\CC(=O)Nc1ccc(Cl)c(Cl)c1	-14%	3.2µM*	-19%	5%
CC(C)c1cc(C(F)(F)F)nc(NNc2nc(C(C)C)cc(C(F)(F)F)n2)n1	-33%	?	1%	15%
CC(C)N(CC#CCC(O)(c1ccccc1)c1ccccc1)CCO	-2%	10µM*	-14%	-1%
OC(c1ccccc1)(c1ccccc1)C1CCN(CCCOc2ccc3c(c2)CCCC3)CC1	-27%	7.9µM*	?	-30%
Cc1ccc(C)c(C(C)NC(=O)C2CCCC2)c1 (configuration not stated)	i	-18%	6%	-6%
O=[N+]([O-])c1ccc(Cl)cc1NCc1cccnc1	-7%	5.6µM*	-3%	22%
CC(c1cccs1)N(C)Cc1nc(CCc2ccccc2)no1 (configuration not stated)	-22%	10µM*	17%	-2%
O=C(NC1CCN(C(=O)c2cccc([N+](=O)[O-])c2)CC1)c1ccccc1	i	15%	-2%	12%
Cn1nnnc1SCCNCc1ccc(OCc2ccccc2)cc1	-4%	-4%	3%	4%
O=C(NCc1ccccc1)c1cccc(NC(=O)c2ccccc2)c1	-13%	8.9µM*	-27%	-3%
CCc1nn2cc(-c3ccccc3)nc2s1	-26%	5.6µM*	-5%	-15%
CC(C)c1ccccc1NC(=O)COC(=O)c1c2c(nc3ccccc13)CCN(Cc1ccccc1)C2	i	10µM*	5%	0%
Cc1ccc(-c2cc(C(=O)N3CCN(C(=O)c4ccco4)CC3)[nH]n2)cc1C	-4%	-7%	-2%	6%
CC[C@H]1OC(=O)[C@H](C)[C@@H](O[C@H]2C[C@@](C)(OC)[C@@H](O)[C@H](C)O2)[C@H](C)[C@@H](O[C@@H]2O[C@H](C)C[C@H](N(C)C)[C@H]2O)[C@](C)(O)C[C@H](C)C(=NOCOCCOC)[C@H](C)[C@@H](O)[C@]1(C)O	.	.	.	5%
CCN(CC)S(=O)(=O)c1ccc2c(c1)nc(CCC(=O)Nc1cccc(C(F)(F)F)c1)n2CC	-30%[57.5 µM]	10µM*	-21%	1%
S=C(Nc1ccc(Cl)c(Cl)c1)NN1CCOCC1	i	-17%	?	-3%
Cc1ccccc1N=Nc1c(O)[nH]c2ccccc12	i	3%	6%	-1%
CCOC(=O)CC(Nc1nc(N2CCOCC2)nc(N2CCOCC2)n1)c1ccccc1Cl (configuration not stated)	28%	?	15%	10%
CN(Cc1ccc(Cl)c(Cl)c1)C(=O)c1cccc(S(=O)(=O)N2CCN(Cc3ccccc3)CC2)c1	-37%	11µM*	-5%	4%
CC(/C=N/NC(=O)c1nnn(-c2nonc2N)c1CN(C)C)=C\c1ccco1	0%	9%	-1%	-1%
OCC1OC(n2ccc3c2ncn2ncnc32)C(O)C1O (configuration not stated)	-12%	7.9µM*	-24%	-7%
CC(C)C1N=C(c2ccc3c(c2)OCO3)CC(c2ccccc2O)N1 (configuration not stated)	-83%	11µM*	?	-12%
CCc1ccccc1-n1nnc(-c2nsc(NC(=O)c3ccc(C)c(C)c3)n2)c1C	-31%	1.1µM*	0%	.
CCN1CCN(c2ccc(N3CCN(S(=O)(=O)c4ccc(C)c([N+](=O)[O-])c4)CC3)nn2)CC1	-25%	1.6µM*	-7%	-2%
Cc1ccc(C2NC(c3ccc(C)cc3)C([N+](=O)[O-])C(C)(C)C2[N+](=O)[O-])cc1 (configuration not stated)	i	?	45%	1%
SMILES	PTHR1 agonist	GLP-1R inv ag	GLP1R cytotox	GLP-1R agonist
COc1ccc(NC(=O)N(C(C)C)C2CCN(C(C)=O)CC2)c(OC)c1	-15%	-5%	-2%	.
CN1CCCN=C1/C=C\c1cccs1	.	.	.	0%
Cc1c(N2C(=O)/C(=C/c3ccc(N(C)C)cc3)N(C)C2=S)c(=O)n(-c2ccccc2)n1C	i	?	5.6µM*	9%
O=C(Nc1nccs1)C12CC3CC(C1)CC(C(=O)Nc1nccs1)(C3)C2	-12%	4.5µM*	-14%	-23%
Cc1ccc(-n2nnnc2SCC(=O)Nc2cc(C)on2)c(C)c1	i	9%	?	0%
Clc1ccc(OCCN2CCOCC2)cc1Cl	-1%	-3%	0%	0%

Bioassay records: PubChem BioAssay, National Center for Advancing Translational Sciences (NCATS)
